Reference: PubChem BioAssay (NCATS)
Records with an inconclusive call do not appear. Active and inactive are the calls of the source. Calls follow the shape of the full dose curve.

Assay: Cell Viability - HepG2 (AID 433);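 also: potency for ATP loss meaning cytotoxicity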
Conditions: qHTS
Text: NIH Chemical Genomics Center [NCGC]
NIH Molecular Libraries Screening Centers Network [MLSCN]
National Institutes of Environmental Health Sciences [NIEHS]
National Toxicology Program [NTP]
We have developed a 1536-well cell-based assay for quantitative high throughput screening (qHTS) against a number of cell lines to determine in vitro cytotoxicity of small molecules. This particular assay uses the HepG2 cell line which is derived from hepatocellular carcinoma.
NCGC Assay Protocol Summary:
The CellTiter-Glo luminescent cell viability assay (Promega) is a homogeneous method to measure the number of viable cells in culture. The end point readout of this assay is based on quantitation of intracellular ATP, an indicator of metabolic activity, using the luciferase reaction. Luciferase catalyzes the oxidation of beetle Luciferin to oxyluciferin and light in the presence of ATP. The luminescent signal is proportional to amount of ATP present.
Using the CellTiter-Glo luminescent cell viability assay, the amount of cellular ATP was measured in the HepG2 cell line with complete culture medium following compound treatment for 40 hours. The assay was performed in opaque white Kalypsys 1536-well plates. In the screen, tamoxifen and doxorubicin were used as positive controls. Library compounds were measured for their ability to cause acute toxicity in the cell line, as reflected by a decrease in intracellular ATP levels, in a concentration-dependent manner. Data were normalized to the controls for basal activity (DMSO only) and 100% inhibition (100 uM tamoxifen). AC50 values were determined from concentration-response data modeled with the standard Hill equation.
qHTS protocol fo CellTiter Glo HepG2 cellular assay
[Step] [Parameter] [Value] [Description]
1. Reagent; 5 uL; 1500 HepG2 cells/well
2. Time; 5 hr; 37 °C incubation
4. Controls; 23 nL; Tamoxifen 0.34 uM to 100 uM & Doxorubicin 0.02 nM to 100 uM
5. Time; 40 hr; 37 °C incubation
6. Reagent; 5 uL; CellTiter Glo reagent
7. Time; 20 min; Room Temperature
8. Detection; Luminescence; Viewlux plate reader
Keywords: cell viability, cytotoxicity, HepG2 cell line, luminescence, NTPHTS, NTPHTS_NCGC, NIEHS, EPA, DSSTox, MLSMR, MLSCN, NIH Roadmap, qHTS, NCGC
Potency is read from the fitted curve at half-maximal effect.

Row | SMILES | Potency
1 | CCCCCCCCCCCC(=O)O | > 92 µM (inactive)
2 | C=CCc1ccc(OC)c(OC)c1 | > 92 µM (inactive)
3 | ClCCCl | > 92 µM (inactive)
4 | CC12CCC(CC1=O)C2(C)C (stereo not given) | > 92 µM (inactive)
5 | C/C=C\c1ccc(OC)cc1 | > 92 µM (inactive)
6 | Cc1ccc([N+](=O)[O-])c(C)c1 | > 92 µM (inactive)
7 | COC(=O)CCCCC(=O)OC | > 92 µM (inactive)
8 | CC1(C)CC(N=C=O)CC(C)(CN=C=O)C1 (stereo not given) | > 92 µM (inactive)
9 | Nc1ccc(Cl)cc1Cl | > 92 µM (inactive)
10 | O=C1CCc2ccccc2O1 | > 92 µM (inactive)
11 | CCO | > 92 µM (inactive)
12 | O[C@@H]([C@H](O)[C@@H](O)CBr)[C@@H](O)CBr | > 92 µM (inactive)
13 | C=CC(=C)CCC=C(C)C | > 92 µM (inactive)
14 | Cc1ccccc1C | > 92 µM (inactive)
15 | O=C(O)c1ccccc1C(c1ccc(O)cc1)c1ccc(O)cc1 | > 92 µM (inactive)
16 | CCC(O)OC(O)CC (stereo not given) | > 92 µM (inactive)
17 | CCCCCCCCCCCCCCC1CO1 (stereo not given) | > 92 µM (inactive)
18 | C=C(C)C1CC=C(C)C(O)C1 (stereo not given) | > 92 µM (inactive)
19 | CC(C)=CCCC(C)CCO (stereo not given) | > 92 µM (inactive)
20 | NC1=NC(S)C2N=CN=C2N1 (stereo not given) | 1.89 µM (active)

Row | SMILES | Potency
21 | CCCN(CCC)C(=O)SCC | > 92 µM (inactive)
22 | C1OCOCO1 | > 92 µM (inactive)
23 | CN(C)CCCCCCN(C)C | > 92 µM (inactive)
24 | O=C(O)c1ccc(O)cc1O | > 92 µM (inactive)
25 | CC1=CC(C)(C)Nc2ccccc21 | > 92 µM (inactive)
26 | OCCNCCO | > 92 µM (inactive)
27 | COc1cc(/C=C/c2ccccc2)oc(=O)c1 | > 92 µM (inactive)
28 | CC(=O)OC/C=C(\C)CCC=C(C)C | > 92 µM (inactive)
29 | Cc1c(N=C=O)cccc1N=C=O | > 92 µM (inactive)
30 | COC(=O)c1ccc(C)cc1 | > 92 µM (inactive)
31 | c1ccccc1 | > 92 µM (inactive)
32 | Cc1ccc([N+](=O)[O-])cc1N | > 92 µM (inactive)
33 | CC1=C2[C@H](/C=C(\C)C(=O)O)CC[C@@H](C)[C@H]2CC1 | > 92 µM (inactive)
34 | O=C(/C=C/c1ccc(O)c(O)c1)O[C@@H](C(=O)O)[C@@H](OC(=O)/C=C/c1ccc(O)c(O)c1)C(=O)O | > 92 µM (inactive)
35 | COCC(=O)O | > 92 µM (inactive)
36 | CCC(C)c1ccccc1O (stereo not given) | > 92 µM (inactive)
37 | CCCCOCCO | > 92 µM (inactive)
38 | c1ccc2c(c1)[nH]c1ccccc12 | > 92 µM (inactive)
39 | Cc1cccc([N+](=O)[O-])c1C | > 92 µM (inactive)
40 | C[C@H](CCC(=O)O)[C@H]1CC[C@H]2[C@@H]3CC[C@@H]4C[C@H](O)CC[C@]4(C)[C@H]3CC[C@]12C | > 92 µM (inactive)
